Screens: PubChem BioAssay, Broad Institute
Most compounds without a hit are left out; they make up all but 3.4% or so of the library.
Wnt bcat act: Wnt/beta-catenin pathway activation; Wnt/beta-catenin reporter cell assay, activator, plate reader; activation, % at 9.35 µM; 300,000 compounds, 1.2% hits; AID 743398; in the data active means activation above about 30%, passing the limit was not always enough; inconclusive means no clear call, values can overlap the other calls
miR-122 sensor: blocks miR-122 activity in Huh7 sensor cells. 340,000 compounds, 0.3% hits. Huh7 miR-122 Renilla luciferase sensor, 48 h; neutral wells = 0, positive control = 100. activation (reporter increase), % at 12.5 µM. AID 602342;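 active means mean replicate activation score at least 90 and every replicate individually at or above 90; inconclusive means only one of the two criteria met; inactive means neither criterion met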;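 further: higher luciferase means less miR-122 activity so hits act as miR-122 inhibitors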
MITF act: activators of MITF-driven TRPM1 promoter activity in SK-MEL-5 cells | activation, % at 12.5 µM | SK-MEL-5 TRPM1-promoter luciferase, 24 h; % of positive control, neutral wells = 0 | AID 588334 | 300,000 compounds, 0.75% hits;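 active means mean activation of at least 80% with every replicate also reaching 80%; inconclusive means mean reaches 80% but some replicate falls short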
HIV Env fusion: inhibitors of HIV Env-mediated cell fusion; inhibition, % at 12.3 µM; AID 651610; HeLa-JRFL Env/CEM21 cell fusion, luciferase; 360,000 compounds, 1.1% hits;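 active means mean replicate inhibition score of at least 50 and every replicate individually at or above 50; inconclusive means only one of the two criteria met; inactive means mean below 50 and not all replicates reaching 50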
esBAF inh: SWI/SNF esBAF complex inhibition. mouse ES cells, Bmi1-luciferase knock-in reporter, 24 h; 100% = twice the neutral-well signal. reporter increase, % at 12.5 µM. 350,000 compounds, 2% hits; in the data active means activation above about 40%; inconclusive means no clear call, values can overlap the other calls;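 further: a rise in the Bmi1 reporter signal indicates esBAF inhibition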
A number is an active result; [ ] = dose if it differs, or a comment.

How did CC1CCc2c(sc3ncnc(N4CCOCC4)c23)C1 (centres undefined) do in these assays?
miR-122 sensor: inactive; HIV Env fusion: 92; esBAF inh: inactive

How did Cc1c(C)c2ccc(OCC(=O)c3ccccc3)cc2oc1=O do in these assays?
Wnt bcat act: inactive; miR-122 sensor: inactive; MITF act: 94; HIV Env fusion: inactive; esBAF inh: inconclusive

What do the screens show for `C[C@H](O)C#Cc1cnc2c(c1)C(=O)N([C@@H](C)CO)C[C@H](C)[C@@H](CN(C)Cc1ccccn1)O2`?
miR-122 sensor: inactive; HIV Env fusion: inactive; esBAF inh: inactive

How did CC(=O)N[C@@H]1CC[C@H](CCNC(=O)C2CCC2)O[C@H]1CO do in these assays?
HIV Env fusion: inactive; esBAF inh: inactive

What do the screens show for `C[C@@H]1CN([C@@H](C)CO)C(=O)c2cc(NC(=O)NC3CCCCC3)ccc2O[C@@H](C)CCCCO[C@H]1CN(C)Cc1ccc(C(F)(F)F)cc1`?
miR-122 sensor: inactive; HIV Env fusion: inactive; esBAF inh: inactive

Results for O=C(Nc1ccc2oc(-c3ccncc3)nc2c1)c1ccccc1F ?
miR-122 sensor: inactive; MITF act: inactive; esBAF inh: inactive

What do the screens show for `COc1ccc(-c2ccc3c(c2)[C@@H]2[C@@H](CCN2C(=O)CN2CCOCC2)[C@@H](CO)N3)cc1`?
miR-122 sensor: inactive; esBAF inh: 48.6

How did Cc1cccc(-c2nc(C#N)c(NCc3ccco3)o2)c1 do in these assays?
Wnt bcat act: 32; miR-122 sensor: inactive; HIV Env fusion: inactive; esBAF inh: 59

What do the screens show for `C[C@H]1CN([C@@H](C)CO)C(=O)c2cccc(NC(=O)Nc3cccc4ccccc34)c2O[C@H]1CN(C)S(C)(=O)=O`?
miR-122 sensor: inactive; HIV Env fusion: inactive; esBAF inh: inactive

What do the screens show for `CCOC(=O)c1ccc(N2Cc3ccccc3C2=NC(=O)c2cccs2)cc1`?
Wnt bcat act: inactive; MITF act: 112

What do the screens show for `CCC(=O)Nc1ccc(NC(=O)c2cc3ccccc3o2)cc1`?
miR-122 sensor: inactive; MITF act: inactive; esBAF inh: inactive

How did C/C=C/c1ccc2c(c1)O[C@H](CN(C)C(=O)NCCC)[C@@H](C)CN([C@@H](C)CO)S2(=O)=O do in these assays?
miR-122 sensor: inactive; HIV Env fusion: inactive; esBAF inh: inactive

How did CCOC(=O)CC(=O)CSc1nc2c(cc1C#N)CCCCC2 do in these assays?
miR-122 sensor: inactive; esBAF inh: 51.9

Results for COC(=O)C[C@@H]1C[C@H]2c3cc(NS(=O)(=O)c4cccc(OC)c4)ccc3O[C@H]2[C@@H](CO)O1 ?
miR-122 sensor: inactive; HIV Env fusion: 60[16.7 µM]; esBAF inh: inactive

What do the screens show for `C[C@@H]1CN([C@@H](C)CO)C(=O)c2cccc(NC(=O)c3ccncc3)c2O[C@@H]1CN(C)C`?
miR-122 sensor: 112[16.7 µM]; esBAF inh: inactive

Results for CCOc1ccc(/C=N/n2cc(-c3ccccc3)[nH]c2=S)cc1 ?
Wnt bcat act: inactive; miR-122 sensor: inactive; MITF act: inactive; HIV Env fusion: inactive; esBAF inh: 44.8

How did CC(C)[C@H](NC(=O)OCc1ccccc1)C(=O)OCC(=O)c1ccccc1 do in these assays?
Wnt bcat act: 35; miR-122 sensor: inactive; MITF act: inconclusive; HIV Env fusion: inactive; esBAF inh: inactive

Results for CCC(c1ccccc1)c1nc(-c2cccnc2)no1 (centres undefined) ?
Wnt bcat act: inactive; miR-122 sensor: inactive; MITF act: inactive; esBAF inh: inactive

What do the screens show for `CNC[C@@H]1Oc2ncc(C#CC3CCCCC3)cc2C(=O)N([C@@H](C)CO)C[C@@H]1C`?
miR-122 sensor: inactive; HIV Env fusion: inactive; esBAF inh: inactive

Results for CCc1cc2c(SC(C)C(=O)NC3CCCC3)ncnc2s1 (centres undefined) ?
Wnt bcat act: inactive; miR-122 sensor: inactive; MITF act: inactive; HIV Env fusion: inactive; esBAF inh: inactive

How did CN(C)CCNC(=O)c1cc2c(s1)-c1ccccc1OC2 do in these assays?
Wnt bcat act: inactive; miR-122 sensor: inactive; MITF act: inactive; HIV Env fusion: inactive; esBAF inh: inactive

How did Cc1ccc2oc(C(=O)N(Cc3ccncc3)CC3CCCO3)c(C)c2c1 (centres undefined) do in these assays?
Wnt bcat act: inactive; miR-122 sensor: inactive; MITF act: inactive; HIV Env fusion: inactive; esBAF inh: 58

Results for Cc1ccc(OCc2cc(C(=O)NC(C)Cc3cnccn3)no2)cc1C (centres undefined) ?
Wnt bcat act: inactive; miR-122 sensor: inactive; MITF act: inactive; HIV Env fusion: inactive

Results for CN(CC(O)CON=C1c2ccccc2-c2ccccc21)S(=O)(=O)c1ccc(Br)cc1 (centres undefined) ?
Wnt bcat act: inactive; miR-122 sensor: inactive; MITF act: inactive; HIV Env fusion: inactive; esBAF inh: inactive

Results for CCOC(=O)N1c2ccccc2Sc2ccccc21 ?
Wnt bcat act: inactive; miR-122 sensor: inactive; MITF act: inactive; HIV Env fusion: inactive; esBAF inh: inactive

How did COc1ccc(Nc2nc(Cl)nc(Nc3ccc(OC)cc3)n2)cc1 do in these assays?
Wnt bcat act: inactive; MITF act: inactive; HIV Env fusion: inactive

What do the screens show for `CCCCSc1nnc(-c2ccc(C)cc2)n1C`?
Wnt bcat act: 53; MITF act: inactive; HIV Env fusion: inactive; esBAF inh: inactive

What do the screens show for `O=C(O)c1cccc(Nc2nc(-c3cc4ccccc4oc3=O)cs2)c1`?
Wnt bcat act: inactive; miR-122 sensor: inactive; MITF act: inactive; HIV Env fusion: inactive; esBAF inh: 50.9

What do the screens show for `COC(=O)c1ccc(Oc2cc(C)nc(NCc3ccccc3)n2)cc1`?
Wnt bcat act: inactive; miR-122 sensor: inactive; MITF act: inactive; esBAF inh: inactive

What do the screens show for `Cn1c(N)c(C(=O)Nc2ccccc2F)sc1=S`?
Wnt bcat act: inactive; HIV Env fusion: inactive

How did O=C(CN1C(=O)c2ccccc2S1(=O)=O)c1ccc(Cl)cc1Cl do in these assays?
Wnt bcat act: inactive; miR-122 sensor: inactive; MITF act: inactive; HIV Env fusion: 62.0; esBAF inh: inactive

How did CC(NC(=O)c1cc(COc2ccccc2)on1)c1nccs1 (centres undefined) do in these assays?
Wnt bcat act: inactive; miR-122 sensor: inactive; MITF act: 97; HIV Env fusion: inactive; esBAF inh: 64

How did Cc1ccc(Nc2cc(C)nc(NCc3ccccc3)n2)cc1 do in these assays?
Wnt bcat act: inactive; MITF act: inactive; HIV Env fusion: 151.4

Results for c1cnc(SCCOc2cccc3ccccc23)nc1 ?
miR-122 sensor: inactive; MITF act: 106; HIV Env fusion: inactive

How did C[C@@H]1CN([C@H](C)CO)S(=O)(=O)c2ccc(C3=CCCCC3)cc2O[C@H]1CN(C)C(=O)C1CCC1 do in these assays?
miR-122 sensor: inactive; HIV Env fusion: inactive; esBAF inh: inactive

How did O=C(Nc1ccc(F)c(F)c1)c1ccccc1 do in these assays?
Wnt bcat act: inactive; miR-122 sensor: inactive; MITF act: inactive; HIV Env fusion: inactive; esBAF inh: 42

Results for C/C(=N/Nc1ccc([N+](=O)[O-])cc1)c1ccc(C)cc1C ?
Wnt bcat act: inactive; miR-122 sensor: inactive; MITF act: inactive; HIV Env fusion: inactive; esBAF inh: inactive
